Measurements taken from the supplement of paper PMC10849652.
About 8,800 targets were measured; listed, in parts, are those with a hit and a random draw of the rest. About 0.5% of all pairs of compound and target were hits. A number with no mark means an inactive call.

How the values were obtained:
Experiment in all cases: log2 fold change, soluble protein after heating vs DMSO (PISA); higher = thermal stabilisation; K562 lysate, 10 uM; active = over 0.2 and 3.5 SD of the protein, either way, in both replicates (recomputed)
lapatinib = compound: CS(=O)(=O)CCNCc1ccc(-c2ccc3ncnc(Nc4ccc(OCc5cccc(F)c5)c(Cl)c4)c3c2)o1 [lapatinib]
Method in brief: (§1)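 Pellets of K562 cells were dounce-homogenised in PBS pH 7.4 with 1 mM MgCl2, and the crude extract was held at 1 mg/mL protein for a 30 min treatment with 10 μM compound. Aliquots were heated for 3 min over 48°C-58°C and pooled before NP-40 was added to 0.5% at 4°C. The supernatant from 21,000xg for 90 min was quantified by TMTpro 16plex LC-MS/MS with channel sums equalised. Values are reported from duplicates as log-two fold change in thermal stability relative to solvent controls.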

pictilisib = compound: CS(=O)(=O)N1CCN(Cc2cc3nc(-c4cccc5[nH]ncc45)nc(N4CCOCC4)c3s2)CC1 [pictilisib]
Method in brief: as §1

crizotinib = compound: C[C@@H](Oc1cc(-c2cnn(C3CCNCC3)c2)cnc1N)c1c(Cl)ccc(F)c1Cl [crizotinib]
Method in brief: as §1

[1] = compound: C[C@H](C1=CC=C(C=C1)C(=O)NC2=C3C=CNC3=NC=C2)N
Method in brief: as §1

duvelisib = compound: C[C@H](Nc1ncnc2nc[nH]c12)c1cc2cccc(Cl)c2c(=O)n1-c1ccccc1 [duvelisib]
Method in brief: as §1

gandotinib = compound: Cc1cc(Nc2cc(CN3CCOCC3)c3nc(C)c(Cc4ccc(Cl)cc4F)n3n2)n[nH]1 [gandotinib]
Method in brief: as §1

tozasertib = compound: Cc1cc(Nc2cc(N3CCN(C)CC3)nc(Sc3ccc(NC(=O)C4CC4)cc3)n2)n[nH]1 [tozasertib]
Method in brief: as §1

doramapimod = compound: Cc1ccc(-n2nc(C(C)(C)C)cc2NC(=O)Nc2ccc(OCCN3CCOCC3)c3ccccc23)cc1 [doramapimod]
Method in brief: as §1

bafetinib = compound: Cc1ccc(NC(=O)c2ccc(CN3CC[C@H](N(C)C)C3)c(C(F)(F)F)c2)cc1Nc1nccc(-c2cncnc2)n1 [bafetinib]
Method in brief: as §1

[2] = compound: Cc1cccc(CC(=O)N2CCc3c2ccc(-c2cn(C)c4ncnc(N)c24)c3F)n1
Method in brief: as §1

Sequence of UniProt Q8TB52 (Q8TB52 whole entry, looked up): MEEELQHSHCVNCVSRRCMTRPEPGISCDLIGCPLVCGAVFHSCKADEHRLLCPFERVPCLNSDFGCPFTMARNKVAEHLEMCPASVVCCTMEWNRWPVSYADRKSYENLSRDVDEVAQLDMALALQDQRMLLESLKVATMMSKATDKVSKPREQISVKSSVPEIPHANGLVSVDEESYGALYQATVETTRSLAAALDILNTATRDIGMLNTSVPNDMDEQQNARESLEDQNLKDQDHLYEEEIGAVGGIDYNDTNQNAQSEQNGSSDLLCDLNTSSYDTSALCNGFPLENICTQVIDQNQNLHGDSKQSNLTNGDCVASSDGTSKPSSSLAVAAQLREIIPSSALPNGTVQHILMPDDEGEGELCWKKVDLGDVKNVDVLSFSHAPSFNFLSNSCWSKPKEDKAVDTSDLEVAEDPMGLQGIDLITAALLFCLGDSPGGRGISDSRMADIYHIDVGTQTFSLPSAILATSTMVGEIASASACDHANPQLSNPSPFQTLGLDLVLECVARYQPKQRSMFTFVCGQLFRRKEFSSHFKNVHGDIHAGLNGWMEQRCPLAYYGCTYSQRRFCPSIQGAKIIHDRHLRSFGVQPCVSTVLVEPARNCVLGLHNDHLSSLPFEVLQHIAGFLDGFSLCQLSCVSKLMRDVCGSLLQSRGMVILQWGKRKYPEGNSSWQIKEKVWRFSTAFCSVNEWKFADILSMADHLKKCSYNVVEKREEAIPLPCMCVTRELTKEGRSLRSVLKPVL
Sequence of UniProt Q14318 (Q14318 whole entry, looked up): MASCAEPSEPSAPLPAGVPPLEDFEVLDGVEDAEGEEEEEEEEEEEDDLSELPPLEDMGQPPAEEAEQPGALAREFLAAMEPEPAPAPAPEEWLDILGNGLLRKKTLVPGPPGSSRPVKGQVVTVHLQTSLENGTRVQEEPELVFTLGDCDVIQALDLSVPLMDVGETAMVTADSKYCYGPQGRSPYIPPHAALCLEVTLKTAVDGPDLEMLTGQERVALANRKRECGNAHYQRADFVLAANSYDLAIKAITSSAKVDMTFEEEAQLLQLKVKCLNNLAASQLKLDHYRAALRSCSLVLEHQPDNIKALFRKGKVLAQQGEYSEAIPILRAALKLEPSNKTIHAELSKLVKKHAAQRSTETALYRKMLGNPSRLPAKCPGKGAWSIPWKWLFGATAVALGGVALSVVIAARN
Sequence of UniProt Q96A65 (Q96A65 whole entry, looked up): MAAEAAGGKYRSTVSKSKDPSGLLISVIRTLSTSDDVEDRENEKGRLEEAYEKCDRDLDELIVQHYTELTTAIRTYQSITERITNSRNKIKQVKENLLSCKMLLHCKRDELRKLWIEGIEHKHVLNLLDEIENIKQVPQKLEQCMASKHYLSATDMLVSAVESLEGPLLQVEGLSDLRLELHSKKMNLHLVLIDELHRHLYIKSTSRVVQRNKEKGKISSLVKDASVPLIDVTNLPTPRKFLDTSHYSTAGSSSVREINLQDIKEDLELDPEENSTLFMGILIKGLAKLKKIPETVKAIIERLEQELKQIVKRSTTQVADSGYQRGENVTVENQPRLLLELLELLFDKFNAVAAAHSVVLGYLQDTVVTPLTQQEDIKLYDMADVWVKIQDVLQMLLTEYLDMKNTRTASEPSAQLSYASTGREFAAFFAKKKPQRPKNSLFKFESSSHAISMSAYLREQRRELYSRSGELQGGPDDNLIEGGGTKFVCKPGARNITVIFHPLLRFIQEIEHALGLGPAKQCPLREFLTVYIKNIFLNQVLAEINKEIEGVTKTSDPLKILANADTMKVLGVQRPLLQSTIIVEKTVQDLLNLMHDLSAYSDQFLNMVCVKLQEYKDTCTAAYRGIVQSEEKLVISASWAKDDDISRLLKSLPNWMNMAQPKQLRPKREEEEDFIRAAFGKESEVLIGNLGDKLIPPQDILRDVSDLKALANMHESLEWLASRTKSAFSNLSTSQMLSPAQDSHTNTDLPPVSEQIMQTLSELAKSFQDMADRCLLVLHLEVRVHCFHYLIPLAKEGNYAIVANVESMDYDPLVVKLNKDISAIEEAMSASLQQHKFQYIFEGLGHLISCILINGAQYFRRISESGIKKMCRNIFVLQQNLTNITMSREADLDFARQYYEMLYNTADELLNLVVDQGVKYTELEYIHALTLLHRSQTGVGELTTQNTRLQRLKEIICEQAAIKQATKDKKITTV
Sequence of UniProt Q8TAG9 (Q8TAG9 whole entry, looked up): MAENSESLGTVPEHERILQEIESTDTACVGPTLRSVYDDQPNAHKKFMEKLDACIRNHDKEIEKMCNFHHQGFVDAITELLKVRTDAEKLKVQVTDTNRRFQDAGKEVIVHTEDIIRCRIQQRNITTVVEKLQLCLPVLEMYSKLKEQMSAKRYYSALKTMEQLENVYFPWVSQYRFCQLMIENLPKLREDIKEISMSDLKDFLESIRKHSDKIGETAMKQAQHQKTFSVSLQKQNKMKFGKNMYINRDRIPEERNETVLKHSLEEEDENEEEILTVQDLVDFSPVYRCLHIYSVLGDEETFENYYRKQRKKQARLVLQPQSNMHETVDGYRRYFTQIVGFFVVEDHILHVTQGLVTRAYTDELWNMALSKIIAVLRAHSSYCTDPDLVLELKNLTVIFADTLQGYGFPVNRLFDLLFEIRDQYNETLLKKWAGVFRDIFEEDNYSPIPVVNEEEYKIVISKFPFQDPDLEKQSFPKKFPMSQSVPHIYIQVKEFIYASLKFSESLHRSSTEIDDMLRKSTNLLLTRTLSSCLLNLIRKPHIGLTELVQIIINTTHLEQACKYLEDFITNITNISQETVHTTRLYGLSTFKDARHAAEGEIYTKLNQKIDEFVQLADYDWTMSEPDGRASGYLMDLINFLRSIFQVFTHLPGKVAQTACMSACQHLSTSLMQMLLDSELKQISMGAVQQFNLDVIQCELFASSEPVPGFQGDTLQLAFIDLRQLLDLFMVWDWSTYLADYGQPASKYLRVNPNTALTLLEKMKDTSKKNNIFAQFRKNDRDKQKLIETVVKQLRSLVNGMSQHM
Sequence of UniProt Q96F86 (Q96F86 whole entry, looked up): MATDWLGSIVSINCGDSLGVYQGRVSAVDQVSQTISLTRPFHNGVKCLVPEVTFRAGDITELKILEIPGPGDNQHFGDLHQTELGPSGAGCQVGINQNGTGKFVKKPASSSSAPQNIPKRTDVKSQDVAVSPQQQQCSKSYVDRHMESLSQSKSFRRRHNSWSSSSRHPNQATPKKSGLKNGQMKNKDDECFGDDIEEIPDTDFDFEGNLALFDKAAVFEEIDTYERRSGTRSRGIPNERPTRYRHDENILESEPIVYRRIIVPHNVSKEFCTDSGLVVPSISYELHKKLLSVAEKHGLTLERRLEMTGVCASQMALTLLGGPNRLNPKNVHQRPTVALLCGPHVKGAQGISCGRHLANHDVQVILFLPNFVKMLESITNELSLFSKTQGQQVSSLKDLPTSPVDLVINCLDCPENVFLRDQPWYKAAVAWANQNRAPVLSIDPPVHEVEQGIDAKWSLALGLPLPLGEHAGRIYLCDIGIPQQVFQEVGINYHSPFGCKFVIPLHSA
Sequence of UniProt Q9NX74 (Q9NX74 whole entry, looked up): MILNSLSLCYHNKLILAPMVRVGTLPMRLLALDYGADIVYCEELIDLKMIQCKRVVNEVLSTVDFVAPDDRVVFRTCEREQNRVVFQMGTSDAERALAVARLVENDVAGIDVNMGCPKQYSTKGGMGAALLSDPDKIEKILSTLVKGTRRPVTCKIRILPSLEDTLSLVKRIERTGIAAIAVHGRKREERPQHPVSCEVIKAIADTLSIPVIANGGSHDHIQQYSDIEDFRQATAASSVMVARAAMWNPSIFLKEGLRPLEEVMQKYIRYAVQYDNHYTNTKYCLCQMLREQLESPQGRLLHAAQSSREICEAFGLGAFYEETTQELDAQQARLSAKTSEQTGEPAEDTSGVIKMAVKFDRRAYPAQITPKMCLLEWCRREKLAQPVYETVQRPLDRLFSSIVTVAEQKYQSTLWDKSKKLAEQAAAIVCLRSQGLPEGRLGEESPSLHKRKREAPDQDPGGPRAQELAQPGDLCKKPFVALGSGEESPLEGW
Sequence of UniProt Q8NFF5 (Q8NFF5 whole entry, looked up): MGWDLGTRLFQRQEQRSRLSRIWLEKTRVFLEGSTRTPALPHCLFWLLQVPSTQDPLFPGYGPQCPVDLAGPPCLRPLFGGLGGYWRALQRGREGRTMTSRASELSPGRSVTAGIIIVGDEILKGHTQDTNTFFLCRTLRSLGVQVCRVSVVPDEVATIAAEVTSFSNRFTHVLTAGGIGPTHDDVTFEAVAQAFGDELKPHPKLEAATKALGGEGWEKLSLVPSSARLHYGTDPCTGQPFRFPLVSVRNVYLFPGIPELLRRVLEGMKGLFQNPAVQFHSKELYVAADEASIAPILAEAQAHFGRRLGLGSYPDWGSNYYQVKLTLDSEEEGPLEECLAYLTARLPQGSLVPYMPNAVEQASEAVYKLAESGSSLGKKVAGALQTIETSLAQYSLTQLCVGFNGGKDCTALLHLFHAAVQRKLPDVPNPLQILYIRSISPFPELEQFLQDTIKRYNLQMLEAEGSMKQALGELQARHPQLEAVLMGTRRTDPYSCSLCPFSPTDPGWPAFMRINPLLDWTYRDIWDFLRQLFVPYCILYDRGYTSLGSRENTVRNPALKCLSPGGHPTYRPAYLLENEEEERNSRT
Sequence of UniProt P60981 (P60981 whole entry, looked up): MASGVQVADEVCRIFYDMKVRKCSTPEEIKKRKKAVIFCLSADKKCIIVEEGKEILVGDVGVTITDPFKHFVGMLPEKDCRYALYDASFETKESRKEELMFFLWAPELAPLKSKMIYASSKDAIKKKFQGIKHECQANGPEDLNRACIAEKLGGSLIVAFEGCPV
Sequence of UniProt Q9NPA8 (Q9NPA8 whole entry, looked up): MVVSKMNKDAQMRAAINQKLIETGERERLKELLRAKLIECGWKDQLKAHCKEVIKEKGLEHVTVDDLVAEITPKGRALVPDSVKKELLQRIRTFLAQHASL
Sequence of UniProt P62942 (P62942 whole entry, looked up): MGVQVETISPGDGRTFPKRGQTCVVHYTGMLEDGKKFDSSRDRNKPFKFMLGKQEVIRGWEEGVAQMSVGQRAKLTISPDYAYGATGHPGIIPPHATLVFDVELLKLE

| Target | log2 fold change (lapatinib) | log2 fold change (pictilisib) | log2 fold change (crizotinib) | log2 fold change [1] | log2 fold change (duvelisib) | log2 fold change (gandotinib) | log2 fold change (tozasertib) | log2 fold change (doramapimod) | log2 fold change (bafetinib) | log2 fold change [2] |
| --- | --- | --- | --- | --- | --- | --- | --- | --- | --- | --- |
| ERI1 (UniProt Q8IV48) | 0.037 | -0.079 | -0.017 | 0.047 | -0.022 | -0.123 | -0.015 | 0.015 | 0.04 | -0.051 |
| FYCO1 isoform 4 (UniProt Q9BQS8) | -0.005 | -0.018 | -0.018 | -0.114 | 0.036 | 0.229 | 0.021 | -0.009 | -0.019 | 0.176 |
| FIG4 (UniProt Q92562) | -0.065 | 0.12 | -0.016 | 0.039 | -0.023 | -0.099 | -0.112 | -0.067 | -0.09 | 0.058 |
| ENY2 (UniProt Q9NPA8) | 0.025 | -0.024 | 0.031 | 0.726 (active) | 0.034 | -0.386 (active) | 0.019 | -0.021 | -0.07 | -0.529 (active) |
| FKBP1A (UniProt P62942) | -0.011 | -0.031 | 0.005 | -0.814 (active) | 0.074 | 0.266 | -0.037 | -0.04 | -0.111 | 0.15 |
| FLAD1 (UniProt Q8NFF5) | 0.007 | 0.002 | -0.024 | 0.021 | 0.05 | 0.044 | -0.052 | -0.02 | -0.052 | -0.05 |
| FARSA (UniProt Q9Y285) | -0.028 | 0.012 | -0.05 | -0.003 | 0.056 | 0.039 | -0.063 | 0 | -0.075 | -0.047 |
| DTYMK (UniProt P23919) | 0.026 | -0.003 | -0.042 | 0.055 | 0.023 | -0.135 | 0.01 | 0.045 | 0.007 | -0.029 |
| GALNT2 (UniProt Q10471) | -0.016 | -0.039 | 0.009 | -0.074 | -0.044 | 0.272 (active) | 0.047 | -0.014 | -0.002 | 0.18 |
| FBXO30 (UniProt Q8TB52) | -0.015 | -0.03 | -0.013 | 0.187 | 0.024 | -0.072 | -0.021 | 0.045 | 0.032 | -0.117 |
| FXR2 (UniProt P51116) | -0.002 | -0.055 | -0.017 | -0.022 | -0.016 | -0.074 | 0.009 | 0.037 | 0.002 | 0.027 |
| EBP (UniProt Q15125) | -0.044 | -0.004 | 0.07 | -0.269 (active) | -0.093 | 0.1 | -0.016 | -0.127 | -0.011 | 0 |
| EDC3 (UniProt Q96F86) | -0.007 | -0.034 | -0.012 | -0.021 | 0.014 | 0.032 | -0.007 | 0.024 | -0.008 | -0.003 |
| EPB41 (UniProt P11171) | -0.009 | -0.015 | -0.007 | 0.04 | -0.016 | -0.105 | 0.035 | 0.01 | -0.013 | -0.088 |
| EXOC4 (UniProt Q96A65) | -0.038 | 0.018 | -0.044 | 0.011 | 0.024 | -0.165 | -0.028 | -0.023 | -0.056 | 0.015 |
| ERAL1 (UniProt O75616) | 0.075 | -0.025 | -0.035 | -0.152 | 0.014 | 0.321 (active) | 0.041 | 0.006 | -0.079 | 0.03 |
| FAM83A (UniProt Q86UY5) | 0.012 | 0.021 | 0.086 | -0.142 | -0.047 | 0.155 | -0.013 | 0.195 | -0.053 | 0.056 |
| EXOC6 (UniProt Q8TAG9) | -0.017 | -0.04 | -0.121 | -0.013 | 0 | -0.166 | 0.029 | 0.004 | -0.059 | 0.033 |
| FAM98A (UniProt Q8NCA5) | 0.001 | -0.024 | 0.007 | 0.074 | -0.024 | -0.059 | 0.023 | -0.015 | 0.012 | 0 |
| DUS2 (UniProt Q9NX74) | -0.033 | 0.04 | 0.041 | -0.032 | 0.018 | -0.051 | 0.011 | -0.01 | -0.017 | -0.009 |
| FECH isoform 2 (UniProt P22830) | -0.099 | 0.64 | 0.027 | -0.12 | -0.022 | 0.418 | 0 | -0.015 | 0.557 | -0.036 |
| GABPB1 isoform 3 (UniProt Q06547) | -0.057 | -0.086 | 0.001 | -0.007 | 0.068 | 0 | -0.001 | -0.029 | -0.149 | 0.043 |
| FADS3 (UniProt Q9Y5Q0) | 0.13 | -0.014 | -0.065 | -0.322 | -0.09 | 0 | 0.079 | -0.001 | -0.131 | -0.309 |
| DSTN (UniProt P60981) | 0.01 | 0.008 | 0.007 | -0.02 | -0.001 | -0.023 | 0.031 | -0.015 | 0.057 | 0.019 |
| GCDH (UniProt Q92947) | 0.016 | 0.012 | -0.017 | 0.013 | 0.19 | -0.005 | 0.007 | -0.026 | 0.047 | -0.004 |
| GBA2 (UniProt Q9HCG7) | -0.062 | -0.012 | 0.014 | -0.094 | 0.06 | -0.009 | -0.138 | 0.055 | -0.199 | 0.054 |
| FARSB (UniProt Q9NSD9) | 0.003 | -0.014 | -0.033 | 0.007 | 0.021 | -0.053 | -0.014 | 0.033 | -0.005 | -0.001 |
| FKBP8 isoform 2 (UniProt Q14318) | -0.041 | -0.036 | -0.12 | -0.035 | 0.044 | -0.021 | -0.024 | 0.064 | -0.07 | 0.013 |
| FTL (UniProt P02792) | -0.072 | -0.027 | -0.066 | -0.022 | -0.001 | 0.068 | 0.008 | -0.024 | -0.052 | -0.018 |
| ENO1, A0A2R8YEM5 | -0.016 | -0.037 | 0.017 | -0.469 (active) | 0 | 0.185 | 0.001 | -0.006 | 0.036 | 0.244 (active) |
